Measurements taken from the supplement of paper PMC3334620.
Over roughly 33,000 sequences, “E-score (-0.5 to 0.5)” has its median near -0.021; the highest 2% begin near 0.32. This excerpt belongs to a sample that is enriched for the highest values.

Target: T1, Zap1 (UniProt P47043)
T1 sequence: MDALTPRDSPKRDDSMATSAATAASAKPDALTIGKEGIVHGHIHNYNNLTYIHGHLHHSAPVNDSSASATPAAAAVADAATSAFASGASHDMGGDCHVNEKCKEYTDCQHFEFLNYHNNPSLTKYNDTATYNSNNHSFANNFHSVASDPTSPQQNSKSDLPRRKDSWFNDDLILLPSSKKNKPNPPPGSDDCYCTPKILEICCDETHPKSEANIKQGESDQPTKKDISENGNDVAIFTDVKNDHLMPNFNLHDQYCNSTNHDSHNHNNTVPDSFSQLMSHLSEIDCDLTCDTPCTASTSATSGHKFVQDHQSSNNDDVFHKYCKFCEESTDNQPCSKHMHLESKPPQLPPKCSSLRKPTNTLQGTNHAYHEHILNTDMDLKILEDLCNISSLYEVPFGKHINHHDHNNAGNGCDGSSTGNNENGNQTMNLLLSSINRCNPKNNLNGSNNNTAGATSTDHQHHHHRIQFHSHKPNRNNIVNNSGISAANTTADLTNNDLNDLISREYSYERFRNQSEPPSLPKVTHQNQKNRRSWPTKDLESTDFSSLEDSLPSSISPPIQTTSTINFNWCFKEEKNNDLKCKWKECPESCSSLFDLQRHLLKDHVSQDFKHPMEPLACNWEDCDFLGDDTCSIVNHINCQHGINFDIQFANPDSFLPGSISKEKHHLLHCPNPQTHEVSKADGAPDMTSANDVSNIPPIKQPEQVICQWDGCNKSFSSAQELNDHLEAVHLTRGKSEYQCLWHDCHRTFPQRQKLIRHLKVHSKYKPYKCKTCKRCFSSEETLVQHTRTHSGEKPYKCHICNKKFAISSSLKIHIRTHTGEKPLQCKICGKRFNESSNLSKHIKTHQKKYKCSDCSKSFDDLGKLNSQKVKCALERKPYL
Experiment: PBM E-score (8-mer binding enrichment) (E-score (-0.5 to 0.5)); higher = stronger / more preferred TF binding
Conditions: protein concentration: 200 nM; construct: GST-full length
Description: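 Universal 'all 10-mer' protein binding microarrays (Agilent AMADID 015681) probed with GST-tagged S. cerevisiae TFs (full-length or DBD) made by in vitro transcription/translation (PURExpress), about 100-200 nM. Bound TF was detected with fluorescent anti-GST. Each ungapped 8-mer (which stands for itself and its reverse complement) is scored by the PBM enrichment score (E-score), a modified Wilcoxon-Mann-Whitney statistic from -0.5 to +0.5, computed with the Universal PBM Analysis Suite. Scale: above 0.35 generally sequence-specific binding.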

First: GGTAGTAC
Second: CCAGCACA
The “PBM E-score” value of the first is higher: 0.248 for the first, -0.00996 for the second.

Compared with ATCGACCG, AGGTTATG is higher in “PBM E-score” value: -0.132 for the first, 0.475 for the second.

First: CTGTTATA
Second: ATGTTATG
The “PBM E-score” value of the first is lower: 0.115 for the first, 0.158 for the second.

Compared with AAGTTATC, CGGTTATA is higher in “PBM E-score” value: 0.0532 for the first, 0.405 for the second.

Compared with AGGTTATA, AGGTTATC is lower in “PBM E-score” value: 0.469 for the first, 0.463 for the second.

Going from ATGTTATA to ACGTTATC, the “PBM E-score” value falls from -0.0204 to -0.101.

First: ACGTTATA
Second: CCGTTATA
The “PBM E-score” value of the first is higher: 0.137 for the first, 0.103 for the second.

Going from AAGTTATG to GAGTACAC, the “PBM E-score” value falls from 0.181 to -0.0741.

Going from CGTTCCCA to AAGCAATG, the “PBM E-score” value rises from -0.125 to 0.0748.

Going from GAGAATAA to ACGATCGT, the “PBM E-score” value rises from 0.0442 to 0.0702.

Compared with ATACAGAA, AGTCTAGA is lower in “PBM E-score” value: 0.0186 for the first, -0.295 for the second.

Going from CTGAATGA to AGATAGCG, the “PBM E-score” value falls from 0.0581 to -0.163.

Going from AGGCCTTG to ACATCCAA, the “PBM E-score” value rises from -0.0709 to -0.00617.

First: CTGTTATC
Second: CAGTTATC
The “PBM E-score” value of the first is higher: 0.0763 for the first, 0.0632 for the second.

Compared with GCGTTATA, GAGTTATA is lower in “PBM E-score” value: 0.218 for the first, 0.142 for the second.

Going from CGGTTATC to GGGTTATA, the “PBM E-score” value rises from 0.424 to 0.474.

Compared with GCACTGAA, AGAGCGTG is lower in “PBM E-score” value: -0.136 for the first, -0.169 for the second.

Compared with AGCCACAA, GAGTCAGA is lower in “PBM E-score” value: 0.153 for the first, -0.157 for the second.

Going from AGAAGTAG to ACCACCCT, the “PBM E-score” value rises from -0.123 to 0.352.

Compared with ACCACCCA, AGCACCCG is lower in “PBM E-score” value: 0.252 for the first, 0.125 for the second.

Going from AGCACCCT to ACCACCCC, the “PBM E-score” value falls from 0.317 to -0.00264.

Going from AGCACCCA to GCAGGCTA, the “PBM E-score” value falls from -0.0894 to -0.25.

Compared with CTATTCGA, CCTAGCGC is higher in “PBM E-score” value: -0.0524 for the first, -0.0463 for the second.

First: AGCGATGG
Second: CGACAACC
The “PBM E-score” value of the first is lower: -0.195 for the first, 0.339 for the second.

Going from CCACAACG to CCGCAACA, the “PBM E-score” value rises from 0.0128 to 0.162.

First: CCACAACA
Second: CGACAACA
The “PBM E-score” value of the first is higher: 0.109 for the first, 0.0946 for the second.

First: CCACAACC
Second: CCGCAACC
The “PBM E-score” value of the first is higher: 0.411 for the first, 0.34 for the second.

Compared with AGACAACC, ACGCAACC is higher in “PBM E-score” value: 0.31 for the first, 0.316 for the second.

Compared with GCAGTTAC, CCCAAGAC is lower in “PBM E-score” value: 0.109 for the first, -0.045 for the second.

Going from GTTGAGAA to AGTACTGG, the “PBM E-score” value falls from -0.027 to -0.141.

First: GCGCTGTA
Second: CCTTAACC
The “PBM E-score” value of the first is lower: -0.043 for the first, 0.438 for the second.

Going from GCCTAACC to GCTTAACC, the “PBM E-score” value rises from 0.125 to 0.327.

Going from ACCTAACC to CCCTAGGA, the “PBM E-score” value falls from 0.269 to 0.0656.

Compared with CCCTAACC, CCCTAGGG is higher in “PBM E-score” value: 0.33 for the first, 0.41 for the second.

Compared with ACCTAGGG, GCTTAACA is lower in “PBM E-score” value: 0.119 for the first, -0.0361 for the second.

Going from CCTTAACA to GCTTAAAC, the “PBM E-score” value falls from 0.116 to -0.0479.

First: ACTTAACC
Second: CACTTTAC
The “PBM E-score” value of the first is higher: 0.287 for the first, 0.0657 for the second.

Compared with AGGTCTCC, ACACTTTC is lower in “PBM E-score” value: 0.00142 for the first, -0.104 for the second.

Going from ATCCTCCG to ATCCAACG, the “PBM E-score” value rises from -0.238 to -0.139.

First: AATCAGTC
Second: TCGCAACA
The “PBM E-score” value of the first is lower: -0.107 for the first, -0.0496 for the second.

First: CCCTAAGC
Second: CCCTAAGG
The “PBM E-score” value of the first is lower: -0.159 for the first, 0.402 for the second.

First: CCCTAAGA
Second: CGGGCGAG
The “PBM E-score” value of the first is higher: 0.263 for the first, -0.0126 for the second.

Compared with CCCACCCG, CCCACCCC is lower in “PBM E-score” value: 0.324 for the first, 0.149 for the second.

First: GCCACCCA
Second: ACCACCCG
The “PBM E-score” value of the first is lower: -0.0281 for the first, 0.184 for the second.

First: CCCACCCA
Second: TCCACCCA
The “PBM E-score” value of the first is higher: 0.323 for the first, -0.233 for the second.

Compared with GTCTTCTA, CTGATGGA is lower in “PBM E-score” value: -0.0319 for the first, -0.254 for the second.

First: AACCTTGA
Second: AACCTTGT
The “PBM E-score” value of the first is higher: 0.429 for the first, 0.229 for the second.

Compared with TACCTTGA, GACCTTGC is lower in “PBM E-score” value: 0.337 for the first, 0.133 for the second.

Compared with AACCTTGC, CACCTTGA is lower in “PBM E-score” value: 0.305 for the first, 0.179 for the second.

First: GTCCTTGA
Second: TACCTTCA
The “PBM E-score” value of the first is lower: 0.113 for the first, 0.255 for the second.

Compared with GACCTTGA, CTAGGGAC is lower in “PBM E-score” value: 0.34 for the first, -0.0705 for the second.

First: CAAAACTC
Second: GTCTCCCA
The “PBM E-score” value of the first is higher: 0.0001 for the first, -0.252 for the second.

Going from GTAAAGGA to CATAAACG, the “PBM E-score” value rises from -0.0539 to 0.0839.

First: AGGTAACA
Second: GGGTAATA
The “PBM E-score” value of the first is lower: 0.344 for the first, 0.348 for the second.

For AGGTAATA, the “PBM E-score” value was 0.263.
